Reference: PubChem BioAssay AID1159580 (chemical genetic matrix, 2015)
Several values for one entry are separate records, joined by “and”; a condition that tells them apart may be missing. Equal entries are not always repeated. The whole screen tested about 5,500 compounds, of which about 2,000 (36%) were called active. Another 18% or so got no clear call; they are omitted. No stated cut-off is given here; in the data, active means normalized growth mostly below about 0.91 (no sharp cut-off); inconclusive means no clear call, values can overlap the other calls; inactive means mostly above about 0.92. This is one part of the list.

Assay: chemical genetic growth profiling, strain panel (AID 1159580);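 further: tested at 20 µM; growth read once vehicle control cultures reached saturation at 30 °C; 1 = growth at the plate median or of vehicle wells; lower values mean less growth of the strain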
Conditions: S. cerevisiae deletion strains, growth OD

Measured: normalized growth

Cc1cc(O)c(C=O)c(O)c1C(=O)O
inactive: locus YAL021C, strain ccr4, active compounds read low 0.991 | locus YAL026C, strain drs2, active compounds read low 1.01 | locus YAL030W, strain snc1, active compounds read low 0.997 | locus YBL061C, strain skt5, active compounds read low 1.01 | locus YBR009C, strain hhf1, active compounds read low 1.02 | locus YBR021W, strain FUR4, active compounds read low 1.05 | locus YBR023C, strain chs3, active compounds read low 1.01 | locus YBR171W, strain sec66, active compounds read low 1 | locus YBR229C, strain ROT2, active compounds read low 0.999 | locus YBR231C, strain swc5, active compounds read low 0.99 | locus YBR279W, strain paf1, active compounds read low 0.997 | locus YCL011C, strain gbp2, active compounds read low 1.01 | locus YCL016C, strain dcc1, active compounds read low 1.01 | locus YCL029C, strain bik1, active compounds read low 1.02 | locus YCL061C, strain MRC1, active compounds read low 1.01 | locus YCL069W, strain vba3, active compounds read low 1 | locus YCR088W, strain abp1, active compounds read low 1.01 | locus YDL005C, strain med2, active compounds read low 1.01 | locus YDL035C, strain GPR1, active compounds read low 1.03 | locus YDL040C, strain nat1, active compounds read low 1.01 | locus YDL074C, strain BRE1, active compounds read low 1.06 | locus YDL101C, strain DUN1, active compounds read low 1.03 | locus YDL185W, strain tfp1, active compounds read low 0.987 | locus YDL192W, strain arf1, active compounds read low 1.03 | locus YDR001C, strain nth1, active compounds read low 0.999 | locus YDR069C, strain doa4, active compounds read low 0.977 | locus YDR101C, strain arx1, active compounds read low 1.04 | locus YDR137W, strain rgp1, active compounds read low 1.01 | locus YDR150W, strain NUM1, active compounds read low 0.983 | locus YDR159W, strain sac3, active compounds read low 1.01 | locus YDR162C, strain NBP2, active compounds read low 1.02 | locus YDR195W, strain ref2 0.99 | locus YDR297W, strain sur2, active compounds read low 0.997 | locus YDR318W, strain mcm21, active compounds read low 1 | locus YDR334W, strain swr1, active compounds read low 0.987 | locus YDR335W, strain msn5, active compounds read low 0.991 | locus YDR388W, active compounds read low 0.997 | locus YDR392W, strain spt3, active compounds read low 0.962 | locus YDR502C, strain sam2, active compounds read low 1.03 | locus YEL003W, strain gim4, active compounds read low 0.995 | locus YEL037C, strain rad23, active compounds read low 0.993 | locus YEL061C, strain CIN8 (second series), active compounds read low 0.999 | locus YEL061C, strain CIN8, active compounds read low 1.01 | locus YER015W, strain faa2, active compounds read low 1 | locus YER016W, strain bim1, active compounds read low 1 | locus YER110C, active compounds read low 1.01 | locus YER111C, strain swi4, active compounds read low 1 | locus YER155C, strain BEM2 (second series), active compounds read low 1 | locus YER155C, strain BEM2, active compounds read low 1.01 | locus YER167W, strain BCK2, active compounds read low 1.03 | locus YFR010W, strain ubp6, active compounds read low 0.999 | locus YGL078C, strain dbp3, active compounds read low 1.01 | locus YGL086W, strain mad1, active compounds read low 1.03 | locus YGL167C, strain pmr1, active compounds read low 0.989 | locus YGL173C, strain kem1, active compounds read low 1.01 | locus YGL227W, strain vid30, active compounds read low 0.999 | locus YGL240W, strain doc1, active compounds read low 0.929 | locus YGL248W, strain PDE1, active compounds read low 1.03 | locus YGL253W, strain hxk2, active compounds read low 1 | locus YGR078C, strain PAC10, active compounds read low 1.06 | locus YGR135W, strain pre9, active compounds read low 1.02 | locus YGR252W, strain gcn5, active compounds read low 1 | locus YHR013C, strain ard1, active compounds read low 1.01 | locus YHR027C, strain rpn1, active compounds read low 0.992 | locus YHR030C, strain SLT2, active compounds read low 1 and 1.02 | locus YHR079C, strain IRE1 (second series), active compounds read low 1.01 | locus YHR079C, strain IRE1, active compounds read low 1.04 | locus YHR094C, strain hxt1, active compounds read low 1.01 | locus YHR129C, strain ARP1, active compounds read low 1.02 | locus YHR142W, strain chs7, active compounds read low 1.03 | locus YHR200W, strain rpn10, active compounds read low 1.02 | locus YIL066C, strain RNR3, active compounds read low 1.05 | locus YIL073C, strain SPO22, active compounds read low 1.12 | locus YIL125W, strain kgd1, active compounds read low 1 | locus YIR030C, strain dcg1, active compounds read low 1.02 | locus YJL092W, strain hpr5, active compounds read low 1.01 | locus YJL095W, strain BCK1 (second series), active compounds read low 1.01 | locus YJL095W, strain BCK1, active compounds read low 1.1 and 1 | locus YJL115W, strain asf1, active compounds read low 0.999 | locus YJL129C, strain trk1, active compounds read low 1.05 | locus YJL134W, strain LCB3, active compounds read low 0.993 | locus YJL154C, strain vps35, active compounds read low 0.996 | locus YJL164C, strain tpk1, active compounds read low 1.02 | locus YJL166W, strain qcr8, active compounds read low 1.01 | locus YJL168C, strain set2, active compounds read low 0.997 | locus YJL187C, strain SWE1 (second series), active compounds read low 1.05 | locus YJL187C, strain SWE1, active compounds read low 0.998 | locus YJR043C, strain POL32, active compounds read low 1.02 | locus YJR066W, strain TOR1, active compounds read low 0.93 | locus YJR075W, strain HOC1, active compounds read low 1.06 | locus YKL009W, strain mrt4, active compounds read low 1.04 | locus YKL068W, active compounds read low 0.987 | locus YKL085W, strain MDH1 (second series), active compounds read low 1 | locus YKL085W, strain MDH1, active compounds read low 1 | locus YKL160W, strain elf1, active compounds read low 1.03 | locus YKR001C, strain vps1, active compounds read low 1.03 | locus YKR026C, strain gcn3, active compounds read low 1.01 | locus YKR091W, strain srl3, active compounds read low 1.01 | locus YLL001W, strain dnm1, active compounds read low 1.02 | locus YLL026W, active compounds read low 1.01 | locus YLL041C, strain sdh2, active compounds read low 0.997 | locus YLR027C, strain aat2, active compounds read low 1.01 | locus YLR039C, strain RIC1, active compounds read low 1.09 | locus YLR058C, strain SHM2, active compounds read low 0.965 | locus YLR102C, strain apc9, active compounds read low 1.01 | locus YLR113W, strain HOG1, active compounds read low 1.07 | locus YLR221C, strain rsa3, active compounds read low 1.03 | locus YLR258W, strain gsy2, active compounds read low 1 | locus YLR262C, strain YPT6 (second series), active compounds read low 1.01 | locus YLR262C, strain YPT6, active compounds read low 1.14 | locus YLR268W, strain sec22, active compounds read low 1.04 | locus YLR320W, strain mms22, active compounds read low 1.05 | locus YLR330W, strain CHS5, active compounds read low 1 | locus YLR342W, strain FKS1 (second series), active compounds read low 1.01 | locus YLR342W, strain FKS1, active compounds read low 1.01 | locus YLR357W, strain rsc2, active compounds read low 1.02 | locus YLR370C, strain arc18, active compounds read low 1 | locus YLR371W, strain rom2, active compounds read low 1.01 | locus YLR384C, strain iki3, active compounds read low 0.999 | locus YLR418C, strain cdc73, active compounds read low 1.05 | locus YML016C, strain PPZ1, active compounds read low 1.01 | locus YML032C, strain rad52, active compounds read low 0.985 | locus YML120C, strain ndi1, active compounds read low 1.01 | locus YML124C, strain tub3, active compounds read low 1.01 | locus YMR058W, strain fet3, active compounds read low 0.987 | locus YMR078C, strain ctf18, active compounds read low 0.999 | locus YMR125W, strain sto1, active compounds read low 1.01 | locus YMR129W, active compounds read low 1 | locus YMR205C, strain PFK2, active compounds read low 1.05 | locus YMR223W, strain ubp8, active compounds read low 1.02 | locus YMR231W, strain pep5, active compounds read low 0.989 | locus YMR263W, strain SAP30, active compounds read low 1.06 | locus YMR307W, strain GAS1, active compounds read low 1.08 | locus YNL067W, strain RPL9B, active compounds read low 1.05 | locus YNL071W, strain lat1, active compounds read low 1.01 | locus YNL183C, strain NPR1, active compounds read low 0.946 | locus YNL209W, strain ssb2, active compounds read low 0.992 | locus YNL233W, strain BNI4, active compounds read low 1.09 | locus YNL248C, strain rpa49, active compounds read low 1.01 | locus YNL250W, strain rad50, active compounds read low 0.986 | locus YNL271C, strain bni1, active compounds read low 1 | locus YNL298W, strain CLA4, active compounds read low 1.01 | locus YNL307C, strain MCK1, active compounds read low 1.03 | locus YNL322C, strain KRE1 (second series), active compounds read low 1.01 | locus YNR049C, strain mso1, active compounds read low 1.01 | locus YNR052C, strain pop2, active compounds read low 0.992 | locus YOL012C, strain htz1 0.989 | locus YOL147C, strain pex11, active compounds read low 1 | locus YOR001W, strain rrp6, active compounds read low 1.02 | locus YOR061W, strain CKA2, active compounds read low 1 | locus YOR069W, strain VPS5, active compounds read low 1.01 | locus YOR070C, strain gyp1, active compounds read low 0.998 | locus YOR080W, strain dia2, active compounds read low 0.998 | locus YOR083W, strain WHI5, active compounds read low 1.04 | locus YOR106W, strain vam3, active compounds read low 1.03 | locus YOR136W, strain idh2, active compounds read low 1.03 | locus YOR144C, strain elg1, active compounds read low 1 | locus YOR184W, strain ser1, active compounds read low 1.05 | locus YOR231W, strain MKK1, active compounds read low 1.04 | locus YOR265W, strain rbl2, active compounds read low 1.01 | locus YOR270C, strain vph1, active compounds read low 1.02 | locus YOR290C, strain snf2, active compounds read low 1.02 | locus YOR316C, strain cot1, active compounds read low 1.01 | locus YPL051W, strain arl3, active compounds read low 0.999 | locus YPL078C, strain atp4, active compounds read low 1.01 | locus YPL106C, strain sse1, active compounds read low 0.995 | locus YPL240C, strain hsp82, active compounds read low 1 | locus YPL241C, strain CIN2, active compounds read low 0.995 | locus YPL256C, strain CLN2, active compounds read low 1.03 | locus YPR119W, strain clb2, active compounds read low 0.999 | locus YPR141C, strain kar3, active compounds read low 0.993 | locus YPR163C, strain tif3, active compounds read low 1 | locus YPR167C, strain met16, active compounds read low 1.01 | strain wtn01, active compounds read low 1.04
